Shiga inhibitor: A qHTS for Small Molecule Inhibitors of Shiga Toxin. Vero cells, Shiga toxin protein synthesis inhibition reporter. inhibition, % at 38.7 µM. 9.2% of 290,000 active; in the data active means inhibition mostly above about 28%, no sharp cut-off; inactive means mostly below about 43%; further: 0% is about no effect
NS1 function inh: qHTS Assay for Inhibitors of Influenza NS1 Protein Function; Potency, µM (doses to about 46.1 µM), for the others: top-dose activity, positive = more growth; 0.4% of 270,000 active; AID 2326, 2010; calls by dose curve; further: potency means the concentration at half of the fitted maximal effect; actives are rising curves; nearly all actives have a fitted effect of over 50% in size
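A cell-based growth assay was used: compounds that relieve NS1-induced slow growth of budding yeast raise OD600. Assay medium was yeast nitrogen base with ammonium sulphate and -URA supplement, pH 6.0, with 2% galactose.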
Sm TGR inh: qHTS Assay for the Inhibitors of Schistosoma Mansoni Peroxiredoxins | Potency, µM (titrated, usually from 114 µM), for the others: top-dose activity change, negative = inhibition, actives largely listed as inhibitors | purified TGR, DTNB reduction, TNB absorbance 405 nm | 3% of 360,000 active | Schistosoma mansoni thioredoxin glutathione reductase (TGR), Q962Y6 | AID 485364, 2010; further: potency means the concentration at half of the fitted maximal effect; on the % scale 0 is the no-effect control and ±100 the full control effect; nearly all actives have a fitted effect of over 60% in size
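TGR 20 nM + NADPH 100 uM (dispensed conc.), cpd preinc 15 min RT; start with NADPH (500 uM addition) then DTNB (15 mM addition). Kinetic TNB absorbance, 405 nm filter. Four-parameter Hill fit across titration.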
Pf growth 48h: Primary qHTS for delayed death inhibitors of the malarial parasite plastid, 48 hour incubation | P. falciparum luciferase growth in erythrocytes, 48 h | Potency, µM (top dose mostly 28.7 µM), without a hit: at the top dose activity change, negative = inhibition, actives largely listed as inhibitors | 5.9% of 310,000 active | AID 504832, 2011; further: potency means the concentration at half of the fitted maximal effect; on the % scale 0 is the no-effect control and ±100 the full control effect
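Firefly luciferase activity from engineered P. falciparum reports growth; inhibitors lower the luminescent signal. Cultures contained 2% hematocrit erythrocytes at 0.1% final parasitemia.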
Pf growth 96h: Primary qHTS for delayed death inhibitors of the malarial parasite plastid, 96 hour incubation | P. falciparum luciferase reporter growth, 96 h | Potency, µM (doses to about 28.7 µM), for inactives: at the highest dose activity change, negative = inhibition, most hits filed as inhibitors | 6.9% of 320,000 active | AID 504834, 2011; further: potency means the concentration at half of the fitted maximal effect; on the % scale 0 is the no-effect control and ±100 the full control effect
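96 h incubation, 37 C, 5% CO2, of luciferase-reporter P. falciparum-infected RBCs (2% hematocrit, 0.05% parasitemia final) with test compounds; endpoint luminescence.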
CHX counter: Cycloheximide Counterscreen for Small Molecule Inhibitors of Shiga Toxin | cell reporter, cycloheximide protein synthesis inhibition counterscreen | max response, % | 12% of 300,000 active | AID 2314, 2010; in the data active means max response mostly above about 13%, no sharp cut-off; inactive means mostly below about 14%; further: read at 38.3 µM for the half of the compounds with a filed dose; 0% is about no effect
Numbers without * were called inactive; ! = not confirmed by another sample. Sampled rows, rich in hits. Any-hit rate of the full collection: about 21%. Unless noted, the call rests on the fitted dose curve; in most records, active means well fitted curve in the direction sought with a large enough effect; inconclusive means small, poorly fitted or top-dose-only effect, or another doubt; inactive means no such curve, though single readings can be large; an effect the other way counts as inactive or inconclusive.

How did S=C(Nc1ccc(Cl)cc1)N1CCCCC1 do in these assays?
Shiga inhibitor: 28.4; NS1 function inh: 18.4%; Sm TGR inh: -0.5%; Pf growth 48h: 28.5%; Pf growth 96h: 22.0%; CHX counter: 13.0*

What do the screens show for `Cc1cccc(NC(=O)CSc2nnc(-c3ccncc3)n2CC2CCCO2)c1` (stereo not drawn)?
Shiga inhibitor: -14.9; NS1 function inh: -1.0%; Sm TGR inh: 4.1%; Pf growth 48h: -4.9%; Pf growth 96h: 0.0%; CHX counter: -3.4

Results for O=C(Nc1ccc(F)cc1)c1cccnc1NCCc1ccccc1 ?
Shiga inhibitor: -11.6; NS1 function inh: 1.4%; Sm TGR inh: -10.2%; Pf growth 48h: inconclusive; Pf growth 96h: 3.7µM*; CHX counter: -2.7

What do the screens show for `COc1ccc(C2C=C3CNS(=O)(=O)C3CC2OC(=O)c2ccc(Cl)cc2)cc1` (stereo not drawn)?
Shiga inhibitor: 0.7; CHX counter: -1.8

Results for COc1ccc(NC(=O)CN(C)C(=O)CCCc2c[nH]c3ccccc23)cc1 ?
Sm TGR inh: -2.3%; Pf growth 48h: inconclusive; Pf growth 96h: 10.4µM*

Results for Cc1ccc(C)c(-c2[nH]c3c(c2-c2c(-n4cccc4)n(C)c(=O)[nH]c2=O)c(=O)[nH]c(=O)n3C)c1 ?
Sm TGR inh: -6.6%

What do the screens show for `CC(=O)Nc1ccc(NC(=O)CCn2cnnn2)cc1`?
Shiga inhibitor: 11.5; Sm TGR inh: -5.7%; Pf growth 48h: -5.4%; Pf growth 96h: 17.1%; CHX counter: -1.6

How did Cc1ccc(S(=O)(=O)n2nc(-c3ccco3)nc2NCc2ccccc2Cl)cc1 do in these assays?
Sm TGR inh: -6.7%

Results for O=C(NCCc1ccccc1)c1cccc([N+](=O)[O-])c1 ?
Shiga inhibitor: active; NS1 function inh: -9.8%; Sm TGR inh: -3.5%; Pf growth 48h: 110.2%; Pf growth 96h: 146.3%; CHX counter: 82.2*

What do the screens show for `COc1cc(NC(=O)c2cc([N+](=O)[O-])ccc2NC(=O)CNC2CCCCC2C)cc(OC)c1` (stereo not drawn)?
Shiga inhibitor: -4.7; NS1 function inh: 5.9%; Sm TGR inh: 5.1%; Pf growth 48h: 0.415µM*; Pf growth 96h: 35.7%; CHX counter: -3.1

Results for COc1ccc(CCNC(=O)C2CCC(=O)N2CCc2ccccc2)cc1OC (stereo not drawn) ?
Shiga inhibitor: 124.9*; Sm TGR inh: 0.3%; Pf growth 48h: 7.5%; Pf growth 96h: -99.6%; CHX counter: 25.7*

How did COc1cccc(NC(=S)N(CCCN2CCC(C)CC2)Cc2cccs2)c1 do in these assays?
Shiga inhibitor: -5.1; NS1 function inh: -3.3%; Sm TGR inh: 0.6%; Pf growth 48h: -29.2%; Pf growth 96h: 4.5%; CHX counter: 9.7

Results for COc1ccc(-c2nnc(N3CCOCC3)c3ccccc23)cc1 ?
Shiga inhibitor: 19.4; NS1 function inh: 23.3%; Sm TGR inh: 2.6%; Pf growth 48h: -8.9%; Pf growth 96h: 13.1µM*; CHX counter: -0.2

Results for O=C(c1cc(-c2cccs2)nc2ccccc12)N1CCN(c2ccccc2O)CC1 ?
Shiga inhibitor: 90.8; Sm TGR inh: -6.7%; Pf growth 48h: inconclusive; Pf growth 96h: inconclusive; CHX counter: 19.0*

Results for O=C(CC(C(=O)O)C1CCCO1)NCc1ccccc1 (stereo not drawn) ?
Shiga inhibitor: -13.0; NS1 function inh: 5.9%; Sm TGR inh: -18.0%; Pf growth 48h: 2.5%; Pf growth 96h: 17.1%; CHX counter: -7.3

What do the screens show for `COc1ccc(CCn2c(N)c(C#N)c3nc4ccccc4nc32)cc1OC`?
Shiga inhibitor: -30.3; NS1 function inh: -8.6%; Sm TGR inh: 43.3%; Pf growth 48h: 5.86µM*; Pf growth 96h: 56.2%; CHX counter: 6.6

How did Nn1c(SCc2ccccc2F)nnc1-c1ccccn1 do in these assays?
Shiga inhibitor: 135.1*; NS1 function inh: -0.2%; Sm TGR inh: 16.9%; Pf growth 48h: 131.6%; Pf growth 96h: 115.9%; CHX counter: 33.4*

How did O=C(Cc1ccc(F)cc1)NCc1ccc2c(c1)CCN2C(=O)c1ccc(F)cc1 do in these assays?
Sm TGR inh: 4.1%

What do the screens show for `COC(=O)c1ccc(Oc2c(Cl)cccc2[N+](=O)[O-])cc1`?
Shiga inhibitor: -5.7; NS1 function inh: -1.3%; Sm TGR inh: 4.3%; Pf growth 48h: inconclusive; Pf growth 96h: -102.5%; CHX counter: -0.8

What do the screens show for `CC(C)c1ccc(C2C(C#N)=C(N)N3C(=C2C#N)Sc2ccccc23)cc1` (stereo not drawn)?
Shiga inhibitor: 45.2; NS1 function inh: 43.2%; Sm TGR inh: 7.9%; Pf growth 48h: inconclusive; Pf growth 96h: inconclusive; CHX counter: 19.5

How did COc1cccc(-n2cc(C(=O)OCc3ccc(F)c(F)c3)c3ccccc3c2=O)c1 do in these assays?
Sm TGR inh: -1.9%

Results for CC(=O)N(C)c1ccc(NC(=O)Cc2cccs2)cc1 ?
NS1 function inh: -0.6%; Sm TGR inh: -11.8%; Pf growth 48h: 29.2%; Pf growth 96h: -25.9%; CHX counter: 17.6*

What do the screens show for `COc1ccc(C2/C=C\CN(CC3CC3)C(Cc3ccccc3)C(=O)N2Cc2ccc(F)cc2)cc1` (stereo not drawn)?
Shiga inhibitor: -3.2; CHX counter: 16.3

How did COc1ccc(NC(=O)CN(C)CC(=O)c2c(C)[nH]c3ccccc23)cc1 do in these assays?
Sm TGR inh: inconclusive; Pf growth 48h: inconclusive; Pf growth 96h: 11.7µM*

How did O=C1C(=O)c2ccccc2C(O)=C1C1CCC(c2ccc(Cl)cc2)CC1 (stereo not drawn) do in these assays?
Sm TGR inh: 0.1%; Pf growth 48h: 0.0006µM*!; Pf growth 96h: 0.0005µM*

Results for CN1CCC(=NNC(=O)c2cc(-c3ccc(Cl)cc3)n[nH]2)CC1 ?
Shiga inhibitor: 13.0; NS1 function inh: 6.6%; Sm TGR inh: -1.5%; Pf growth 48h: -11.4%; Pf growth 96h: 1.8%; CHX counter: 10.7

How did COc1ccc(C(=O)Nc2ccc3oc(-c4cccnc4)nc3c2)cc1 do in these assays?
Sm TGR inh: -16.5%

What do the screens show for `CN1/C(=C/C2CC(=O)NC2=O)C(C)(C)c2ccccc21` (stereo not drawn)?
Shiga inhibitor: -10.5; NS1 function inh: -69.8%; Sm TGR inh: 44.7µM*; Pf growth 96h: 14.3%; CHX counter: 6.1

Results for COC(=O)c1c(S(=O)(=O)NCc2ccccc2)sc(C(=O)O)c1C ?
Shiga inhibitor: 2.8; NS1 function inh: -1.3%; Sm TGR inh: -6.8%; Pf growth 48h: 13.3%; CHX counter: 4.9
